Compound activity (PubChem BioAssay)
This is a sample that favours compounds with a hit; in the whole collection about 2.2% have one here.
Vaccinia Venus: qHTS for Stage-Specific Inhibitors of Vaccinia Orthopoxvirus: Venus Reporter Primary qHTS. Vaccinia virus Venus reporter expression, fluorescence. Potency, µM (titrated, usually from 36.5 µM), for the others: at the highest dose activity change, negative = inhibition, hits mostly inhibitors. 330,000 tested, 0.46% active; calls by dose curve; tested in A549 cells; note: nearly all actives have a fitted effect of over 30% in size
VACV mCherry inh: qHTS for Stage-Specific Inhibitors of Vaccinia Orthopoxvirus: mCherry Reporter Primary qHTS; Vaccinia virus mCherry reporter infection, fluorescence; Potency, µM (titrated, usually from 36.5 µM), for inactives: at the top dose activity change, negative = inhibition, actives largely listed as inhibitors; 310,000 tested, 0.63% active; calls by dose curve; tested in A549 cells; note: nearly all actives have a fitted effect of over 35% in size
FMDV antiviral: High Throughput Screening for Foot and Mouth Disease Virus Antivirals. FMDV antiviral cell-based qHTS. Potency, µM (highest dose often 57.9 µM), inactives show at the top dose activity change, negative = inhibition, hits mostly inhibitors. 410,000 tested, 1.2% active. AID 1159524, 2015; calls by dose curve; tested in HEK293T cells; note: read-out not given here; nearly all actives have a fitted effect of over 45% in size
FBPA Giardia inh: qHTS Assay for Inhibitors of Fructose-1,6-bisphosphate Aldolase from Giardia Lamblia; A8B2U2; purified Giardia FBPA; Potency, µM (doses to about 59.6 µM), for inactives: at the top dose activity, negative = inhibition, actives largely listed as inhibitors; 290,000 tested, 0.71% active; active = well fitted inhibition curve with a large enough effect; inconclusive = small, poorly fitted or top-dose-only effect, or effect the other way; note: nearly all actives have a fitted effect of over 55% in size
Target sequence (A8B2U2 whole entry, looked up): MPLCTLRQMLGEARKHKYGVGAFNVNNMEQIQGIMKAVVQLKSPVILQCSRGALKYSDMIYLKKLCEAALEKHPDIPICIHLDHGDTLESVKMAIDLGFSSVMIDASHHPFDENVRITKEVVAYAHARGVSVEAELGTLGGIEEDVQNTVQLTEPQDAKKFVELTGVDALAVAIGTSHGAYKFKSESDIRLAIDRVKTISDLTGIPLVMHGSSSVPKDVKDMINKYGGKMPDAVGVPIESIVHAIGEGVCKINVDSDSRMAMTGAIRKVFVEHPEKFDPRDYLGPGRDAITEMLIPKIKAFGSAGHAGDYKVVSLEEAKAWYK
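Giardia FBPA (40 nM reagent) was preincubated 10 min at RT with compound (up to 57.5 uM final), then substrate plus GAPDH/TPI/NAD/arsenate coupling system with diaphorase/resazurin was added; resorufin fluorescence (525/598 nm) was read after 20 min.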
Starred values were filed as active, the others as inactive; i = inactive; ? = inconclusive; nt = no result shown; [ ] = another dose, or the depositor's remark. % is set by controls: 0 for no effect and ±100 for the full control effect; potency is the fitted concentration of half-maximal effect.

SMILES	Vaccinia Venus	VACV mCherry inh	FMDV antiviral	FBPA Giardia inh
CCCn1cc(S(=O)(=O)c2cccc(Cl)c2)c(=O)c2cc(F)c(N3CCN(CC)CC3)cc21	-11.1%	-22.7%	23.1%	nt
C/C(=N\Nc1nnc(C)c(=O)[nH]1)C(=O)O	nt	nt	8.3%	3.54µM*
Cc1csc(NC(=O)c2cc3c(s2)CCCC3)n1	-26.7%	-9.0%	-63.5%	13.3%
CC[C@H](C)[C@H](NC(=O)[C@H](CCC(=O)O)NC(=O)CNC(=O)[C@@H](NC(=O)[C@@H]1CCCN1C(=O)[C@@H](NC(=O)[C@@H]1CCCN1C(=O)[C@@H]1CCCN1C(=O)[C@H](CC(N)=O)NC(=O)[C@H](CC(N)=O)NC(=O)[C@@H](NC(=O)[C@H](CCSC)NC(=O)[C@H](Cc1c[nH]c2ccccc12)NC(=O)CNC(=O)[C@@H](NC(=O)[C@H](CCC(N)=O)NC(=O)[C@@H](N)CCC(=O)O)[C@@H](C)CC)[C@@H](C)O)[C@@H](C)CC)C(C)C)C(=O)O	nt	nt	nt	-1.9%
C=Cc1ccc(C(=O)N2CCc3c(cnc(C)c3CNC(=O)c3ccc4c(c3)OCO4)C2)cc1	-5.8%	-8.7%	-4.1%	nt
CC1=C(C)C(=O)C(CCCCC#CCCCC#CCO)=C(C)C1=O	-13.9%	i	22.4µM*	17.7µM*
Cc1ccc(CN2CCC(C3(c4ccccn4)NC(=O)N(CC4CCCO4)C3=O)CC2)cc1C (stereo not drawn)	-17.3%	-4.4%	-5.1%	nt
O=C1CC(=O)CC(c2ccccc2)C1	6.8%	i	43.9%	11.5%
Cc1ccsc1-c1nc(CSCC(=O)N2CCN(c3ccccc3)CC2)c(C)o1	-19.1%	?	?	-27.1%
c1ccc(-c2nn[nH]n2)c(Nc2cccc3c2CCCC3)c1	nt	nt	nt	19.0%
Cc1cc(C)nc(SCc2ccc(C(=O)N/N=C/c3cccc(O)c3O)cc2)n1	?	8.91µM*	23.5%	?
CC(C)(C)c1cc(=O)n(-c2ccccc2)[nH]1	-1.7%	i	12.2%	0.629µM*
CC[C@H]1OC(=O)C[C@@H](O)[C@H](C)[C@@H](O[C@@H]2O[C@H](C)[C@@H](O)[C@H](N(C)C)[C@H]2O)[C@@H](CCN2C[C@H](C)C[C@H](C)C2)C[C@@H](C)C(=O)/C=C/C(C)=C/[C@@H]1CO[C@@H]1O[C@H](C)[C@@H](O)[C@@H](OC)[C@H]1OC	-7.2%	-12.8%	-11.9%	nt
CCCCCCn1c(N2CCC(C)CC2)nc2c1c(=O)[nH]c(=O)n2C	-12.8%	nt	20µM*	9.2%
COc1cccc(Cn2c(NCc3cccnc3)nc3c2c(=O)n(C)c(=O)n3C)c1	?	4.47µM*	?	nt
CC(SCc1ccccc1)C(=O)N/N=C/c1ccc(OCC(=O)NCc2ccco2)cc1 (stereo not drawn)	?	-22.5%	12.6µM*	5.0%
O=C(Nc1ccc2nn(-c3ccccc3)nc2c1)c1ccc2c(c1)OCCO2	-28.9%	nt	25.1µM*	-0.6%
CC(=NNC(=S)Nc1ccccc1)c1ccccn1	?	?	57.6%	nt
C=CCn1c(SCC(=O)NCCO)nc2sc(C)c(C)c2c1=O	-11.8%	-13.3%	3.55µM*	0.0%
OC1CC2CCC(C1)N2CCCN1c2ccccc2Sc2ccc(Cl)cc21 (stereo not drawn)	11.2µM*	?	-21.9%	nt
CCCc1cc(-c2nc(N)ncc2-c2ccc3c(c2)OCCCO3)c(O)cc1OC	12.6µM*	?	?	-27.1%
CCOc1cc(/C=C2\SC(=S)N(N3CCOCC3)C2=O)ccc1O	nt	nt	-6.1%	2.2%
Nc1ccn(C2OC(COP(=O)(O)O)C(O)C2O)c(=O)n1 (stereo not drawn)	?	31.6µM*	-16.8%	nt
CC(=O)/C=C/n1c(=S)oc2ccccc21	?	-27.8%	3.16µM*	3.7%
O=C(CNc1cccc(F)c1)Nc1cccc(S(=O)(=O)N2CCCCC2)c1	-7.3%	-0.3%	17.2%	nt
SMILES	Vaccinia Venus	VACV mCherry inh	FMDV antiviral	FBPA Giardia inh
O=c1c(-c2ccc(O)cc2)coc2cc(O)cc(O)c12	?	11.2µM*	29.6%	3.9%
Oc1cc2c(cc1O)C1c3ccc(O)c(O)c3OCC1(O)C2 (stereo not drawn)	83.5%	39.0%	?	6.29µM*
Cc1ccc(-c2nnc(Sc3nc4ccccc4o3)c3ccccc23)cc1	10µM*	10µM*	61.4%	0.5%
Cc1cccc(NC(=O)c2nc[nH]c2C(=O)N[C@H](C)c2ccccc2)c1	?	28.2µM*	-25.4%	nt
COc1cccc(-n2nnnc2S(C)(=O)=O)c1	?	?	?	1.3%
c1coc(CNc2ncnc3c2[nH]c2ccccc23)c1	?	-21.2%	nt	nt
Cc1ncc2c(c1CNC(=O)c1cncs1)CCN(C(=O)c1ccc(-c3ccccc3)cc1)C2	-11.7%	-19.4%	-5.3%	nt
Cc1oc(-c2ccccc2NC(=O)C2CCC2)nc1CNC(=O)c1ccc(C#CC(C)(C)O)cc1	-9.0%	-12.0%	2.1%	nt
C=C1CCC[C@]2(C)C[C@H]3OC(=O)C(CN4CCCCC4CO)[C@H]3CC12 (stereo partly drawn)	2.51µM*	3.16µM*	?	-11.5%
CN1CCCCCC1C(=O)NCC1Cc2cc(-c3cnccn3)ccc2O1 (stereo not drawn)	-15.4%	i	10.0%	nt
COc1cc(/C=C2\SC(=S)N(CCC(=O)N3CCCCC3)C2=O)cc(OC)c1OC	-10.1%	-20.2%	28.2µM*	5.2%
CC(C)(C)OC(=O)COc1cc(O)c2c(=O)cc(-c3ccccc3)oc2c1	nt	nt	-28.6%	-1.8%
COC1C(OC(=O)c2ccc(C)[nH]2)C(O)C(Oc2ccc3c(O)c(NC(=O)c4ccc(O)c(CC=C(C)C)c4)c(=O)oc3c2Cl)OC1(C)C (stereo not drawn)	-19.2%	-3.0%	39.8µM*	25.0%
COc1ccc(/C=C/C(=O)C2C(=O)C=C(C)OC2=O)cc1O (stereo not drawn)	13.1%	-13.9%	-9.2%	?
CCC(COC)NC(=O)c1cnn(-c2ncc3c(n2)-c2ccccc2CC3)c1C (stereo not drawn)	-12.1%	-20.2%	29.2%	nt
CSc1ccc(CN(C)C(=O)c2cccc(S(=O)(=O)N3CCN(Cc4ccccc4)CC3)c2)cc1	-24.7%	-28.4%	15.8µM*	nt
CCCSc1ccc2nc(-c3ccccc3)cn2c1	-14.5%	-21.3%	2.24µM*	-11.4%
CCCCn1c(/N=C/c2cc(OC)ccc2O)nc2ccccc21	3.55µM*	?	2.5%	-3.8%
O=Cc1cc2c3c(c1)CCCN3CCC2	-8.2%	-14.9%	nt	nt
CC(=O)Nc1ccc(S(=O)(=O)N2CCc3nc(-c4ccccc4)c4c(c3C2)CO[C@@H](C)C4)cc1	nt	nt	nt	5.7%[12.9 µM]
CC(C)OC(=O)c1c(NC(=O)c2cc3nc(-c4ccccc4)cc(C(F)(F)F)n3n2)sc2c1CCCC2	-10.8%	-14.9%	-1.4%	nt
Cc1sc2ncnc(NCCc3ccc(S(N)(=O)=O)cc3)c2c1C	?	-8.5%[1.46 µM]	11.2µM*	8.1%
O=C(c1cccs1)c1no[n+]([O-])c1C(=O)c1cccs1	?	i	15.8µM*	3.97µM*
Cc1nnc(SCC(=O)N2CCN(C(=O)c3ccco3)CC2)n1C	nt	nt	-8.7%	nt
COc1ccc(CCNC(=O)c2cnn3c2NC(=C2CC2)C=C3C(F)F)cc1OC	-27.3%	-7.4%	nt	nt
COc1ccc(N(CC(=O)Nc2ccc(OC)cc2OC)S(=O)(=O)c2ccccc2)cc1	?	-28.7%	-3.0%	-9.1%
C=C1C(=O)[C@@]23[C@H](O)C[C@@H]4C(C)(C)CC[C@H](O)[C@]4(C)[C@@H]2C[C@H](O)[C@@H]1[C@H]3O	4.47µM*	?	?	-0.1%
CC1(C)CCC(c2ccc(Cl)cc2)=C(CN2CCN(c3ccc(C(=O)NS(=O)(=O)c4ccc(N[C@H](CCN5CCOCC5)CSc5ccccc5)c(S(=O)(=O)C(F)(F)F)c4)cc3)CC2)C1	10µM*	?	nt	nt
